Measured values published in the supplement of paper PMC9925115.
± gives the uncertainty stated by the source.

Legend:
[1] = tested on: FLX1; experiment: cell viability z-score within plate (CellTiter-Glo), mean of 3 biological replicates; higher = higher viability relative to plate (less growth inhibition); conditions: 2 µM; time (hr): 120
Description: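 FLX1 fibrolamellar carcinoma cells (DNAJB1-PRKACA fusion), 600 cells/well in 384-well plates, treated with a Selleck kinase inhibitor library (L1200) at 2 uM for 5 days (120 hr); viability by CellTiter-Glo. A z-score was computed within each plate and averaged over three biological replicates.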

[2] = tested on: FLX1 + dox-induced PRKAR1A G325D; experiment: difference in log2 fold change of viability vs plate median (dox-induced PRKAR1A G325D minus uninduced); higher = compound less effective when PKA is inhibited; conditions: concentration: not stated (2 or 5 uM); 5 days
Description: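 For each plate a log2 fold change vs the plate median was derived, and the values without dox were subtracted from those with dox, averaged over three biological replicates.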

In the case of `Cc1ccc(-n2nc(C(C)(C)C)cc2NC(=O)Nc2ccc(OCCN3CCOCC3)c3ccccc23)cc1` [Doramapimod (BIRB 796)], the “cell viability z-score within plate” value [1] is reported as 0.479 ± 0.82 and the “difference in log2 fold change of viability” value (shortened to “difference in log2 fold change”) [2] is reported as 0.496.

With `O=C(NC1CCNCC1)c1n[nH]cc1NC(=O)c1c(Cl)cccc1Cl` the “cell viability z-score within plate” value [1] was -0.72 ± 0.28 and the “difference in log2 fold change” value [2] was 0.272.

In the case of `CCCCOc1c(C(=O)c2c(F)cc(C)cc2F)c[nH]c2nncc1-2`, the “cell viability z-score within plate” value [1] is reported as -0.865 ± 0.43 and the “difference in log2 fold change” value [2] is reported as 0.486.

With `O=C1NC(=O)/C(=C/c2ccc(-c3ccc(F)cc3O)o2)S1` the “cell viability z-score within plate” value [1] was 1.21 ± 0.57 and the “difference in log2 fold change” value [2] was -0.649.

`CO[C@H]1C[C@@H]2CC[C@@H](C)[C@@](O)(O2)C(=O)C(=O)N2CCCC[C@H]2C(=O)O[C@H]([C@H](C)C[C@@H]2CC[C@@H](OP(C)(C)=O)[C@H](OC)C2)CC(=O)[C@H](C)/C=C(\C)[C@@H](O)[C@@H](OC)C(=O)[C@H](C)C[C@H](C)/C=C/C=C/C=C/1C` [Ridaforolimus (Deforolimus, MK-8669)] was tested, and the “cell viability z-score within plate” value [1] was -0.102 ± 0.36 and the “difference in log2 fold change” value [2] was 0.419.

For `N#Cc1c(NC(=O)c2cccc3ccccc23)sc2c1CCCC2` [JNK Inhibitor IX], the “cell viability z-score within plate” value [1] was 0.195 ± 0.75 and the “difference in log2 fold change” value [2] was 0.317.

For `NC(=O)Nc1cc(-c2cccc(F)c2)sc1C(=O)N[C@H]1CCCNC1`, the “cell viability z-score within plate” value [1] was 0.408 ± 0.47 and the “difference in log2 fold change” value [2] was -0.12.

For `COc1cc2c(Oc3ccc4[nH]c(C)cc4c3F)ncnc2cc1OCCCN1CCCC1` [Cediranib (AZD2171)], the “cell viability z-score within plate” value [1] was 0.6 ± 0.47 and the “difference in log2 fold change” value [2] was 0.58.

For `O=c1sn(-c2cccc3ccccc23)c(=O)n1Cc1ccccc1` [Tideglusib], the “cell viability z-score within plate” value [1] was -2.63 ± 1.1 and the “difference in log2 fold change” value [2] was 1.01.

In the case of `COc1cc2nccc(Oc3ccc(NC(=O)C4(C(=O)Nc5ccc(F)cc5)CC4)cc3)c2cc1OC` [Cabozantinib malate (XL184)], the “cell viability z-score within plate” value [1] is reported as 0.553 ± 0.015 and the “difference in log2 fold change” value [2] is reported as -0.77.

With `O=S(=O)(NCCNC/C=C/c1ccc(Br)cc1)c1cccc2cnccc12` the “cell viability z-score within plate” value [1] was -2.86 ± 1.5 and the “difference in log2 fold change” value [2] was -0.243.

With `O=C(O)[C@]1(Cc2cccc(Nc3nccs3)n2)CC[C@@H](Oc2cccc(Cl)c2F)CC1` the “cell viability z-score within plate” value [1] was -1.08 ± 1 and the “difference in log2 fold change” value [2] was -0.795.

With `O=C(NCc1cccc(O)c1)Nc1nc(-c2ccncc2)cs1` the “cell viability z-score within plate” value [1] was 0.289 ± 0.42 and the “difference in log2 fold change” value [2] was -0.0799.

With `COc1cc2nccc(Oc3ccc(NC(=O)C4(C(=O)Nc5ccc(F)cc5)CC4)cc3)c2cc1OC` the “cell viability z-score within plate” value [1] was 0.561 ± 0.36 and the “difference in log2 fold change” value [2] was 0.457.

In the case of `COc1ccc(-c2ccc3c(N4CCOC[C@@H]4C)nc(N4CCOC[C@@H]4C)nc3n2)cc1CO`, the “cell viability z-score within plate” value [1] is reported as 0.926 ± 0.45 and the “difference in log2 fold change” value [2] is reported as 1.55.

With `CC(C)(C)c1cnc(CSc2cnc(NC(=O)C3CCNCC3)s2)o1` the “cell viability z-score within plate” value [1] was -1.06 ± 1.3 and the “difference in log2 fold change” value [2] was 0.0393.

With `C=CC(=O)Nc1cccc(Sc2nc(Nc3ccc(N4CCN(C)CC4)cc3)ncc2Cl)c1` the “cell viability z-score within plate” value [1] was 0.081 ± 0.26 and the “difference in log2 fold change” value [2] was 0.0442.

With `N#CC[C@H](C1CCCC1)n1cc(-c2ncnc3[nH]ccc23)cn1` the “cell viability z-score within plate” value [1] was 0.242 ± 0.22 and the “difference in log2 fold change” value [2] was 0.145.

For `CS(=O)(=O)N1CCc2c(-c3cnc(N)nc3)nc(N3CCOCC3)nc21`, the “cell viability z-score within plate” value [1] was 0.617 ± 0.29 and the “difference in log2 fold change” value [2] was 0.207.

For `CCCS(=O)(=O)Nc1ccc(F)c(C(=O)c2c[nH]c3ncc(-c4ccc(Cl)cc4)cc23)c1F` [Vemurafenib (PLX4032, RG7204)], the “cell viability z-score within plate” value [1] was -3.08 ± 1.3 and the “difference in log2 fold change” value [2] was 0.336.

With `O=C(O)c1ccc(Nc2ncc3c(n2)-c2ccc(Cl)cc2C(c2c(F)cccc2F)=NC3)cc1` the “cell viability z-score within plate” value [1] was 1.2 ± 0.42 and the “difference in log2 fold change” value [2] was -0.0396.

For `OCCn1cc(-c2ccc3c(c2)CC/C3=N\O)c(-c2ccncc2)n1`, the “cell viability z-score within plate” value [1] was 0.788 ± 0.054 and the “difference in log2 fold change” value [2] was 0.00993.

For `CC(C)(O)CC(=O)NCCn1ccc2ncnc(Nc3ccc(Oc4cccc(C(F)(F)F)c4)c(Cl)c3)c21`, the “cell viability z-score within plate” value [1] was -0.891 ± 0.77 and the “difference in log2 fold change” value [2] was -0.173.

For `Cn1cc(-c2ccc3nnc(C(F)(F)c4ccc5ncccc5c4)n3n2)cn1`, the “cell viability z-score within plate” value [1] was -0.299 ± 0.51 and the “difference in log2 fold change” value [2] was 0.158.

With `COc1cc2ncnc(Nc3ccc(Cl)cc3F)c2cc1OC` the “cell viability z-score within plate” value [1] was 1.18 ± 0.67 and the “difference in log2 fold change” value [2] was -0.233.

In the case of `Cc1cc(Nc2cc(N3CCN(C)CC3)nc(/C=C/c3ccccc3)n2)n[nH]1`, the “cell viability z-score within plate” value [1] is reported as 0.628 ± 0.19 and the “difference in log2 fold change” value [2] is reported as -0.0361.

In the case of `c1cncc(CN2CCC(n3ncc4c(N5CCOCC5)nc(-c5ccc6[nH]ccc6c5)nc43)CC2)c1`, the “cell viability z-score within plate” value [1] is reported as 0.437 ± 0.062 and the “difference in log2 fold change” value [2] is reported as -1.08.

For `Cc1cnc(NC(=O)Nc2cc(Br)c(C)cc2OC[C@@H]2CNCCO2)cn1`, the “cell viability z-score within plate” value [1] was 0.709 ± 0.31 and the “difference in log2 fold change” value [2] was 1.29.

`O=c1c(-c2ccc(O)cc2)coc2cc(O)cc(O)c12` [Genistein] was tested, and the “cell viability z-score within plate” value [1] was -0.148 ± 0.52 and the “difference in log2 fold change” value [2] was 0.126.

In the case of `COc1cc(Nc2ncc(F)c(Nc3ccc4c(n3)N(COP(=O)(O)O)C(=O)C(C)(C)O4)n2)cc(OC)c1OC` [Fostamatinib (R788)], the “cell viability z-score within plate” value [1] is reported as 0.458 ± 0.74 and the “difference in log2 fold change” value [2] is reported as -0.76.

With `Cc1c(CN2CCN(C(=O)[C@H](C)O)CC2)sc2c(N3CCOCC3)nc(-c3cnc(N)nc3)nc12` [Apitolisib (GDC-0980, RG7422)] the “cell viability z-score within plate” value [1] was 0.169 ± 0.42 and the “difference in log2 fold change” value [2] was 0.628.

`C[C@H]1[C@H](C)CC[C@]2(C(=O)O)CC[C@]3(C)C(=CC[C@@H]4[C@@]5(C)C[C@@H](O)[C@H](O)[C@@](C)(CO)[C@@H]5CC[C@]43C)[C@H]12` [Asiatic Acid] was tested, and the “cell viability z-score within plate” value [1] was 0.124 ± 0.46 and the “difference in log2 fold change” value [2] was -0.0847.
